Test results published in the supplement of paper PMC3334620.
Over roughly 33,000 sequences, “E-score (-0.5 to 0.5)” has its median near -0.035; the highest 2% begin near 0.34. For the sample, the highest values were picked, then their nearest neighbours and some sequences at random.

target: T1, Mot3 (UniProt P54785); assay: PBM E-score (8-mer binding enrichment) (E-score (-0.5 to 0.5)); higher = stronger / more preferred TF binding; conditions: protein concentration: 200 nM; construct: GST-full length
T1 sequence: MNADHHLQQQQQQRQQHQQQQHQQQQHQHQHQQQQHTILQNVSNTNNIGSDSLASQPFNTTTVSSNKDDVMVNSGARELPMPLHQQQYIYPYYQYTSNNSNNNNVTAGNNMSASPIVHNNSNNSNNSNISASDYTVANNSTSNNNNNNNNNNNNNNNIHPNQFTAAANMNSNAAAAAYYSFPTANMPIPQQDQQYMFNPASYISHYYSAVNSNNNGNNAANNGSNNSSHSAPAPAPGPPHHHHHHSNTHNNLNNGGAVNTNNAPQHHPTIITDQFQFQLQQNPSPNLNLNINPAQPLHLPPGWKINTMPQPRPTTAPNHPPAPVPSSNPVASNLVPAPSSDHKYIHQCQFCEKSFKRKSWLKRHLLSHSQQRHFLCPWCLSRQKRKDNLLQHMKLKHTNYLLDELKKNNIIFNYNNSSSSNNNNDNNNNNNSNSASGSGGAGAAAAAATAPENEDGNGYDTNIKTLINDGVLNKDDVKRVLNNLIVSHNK
Description: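 Universal 'all 10-mer' protein binding microarrays (Agilent AMADID 015681) probed with GST-tagged S. cerevisiae TFs (full-length or DBD) made by in vitro transcription/translation (PURExpress), about 100-200 nM. Bound TF was detected with fluorescent anti-GST. Each ungapped 8-mer (which stands for itself and its reverse complement) is scored by the PBM enrichment score (E-score), a modified Wilcoxon-Mann-Whitney statistic from -0.5 to +0.5, computed with the Universal PBM Analysis Suite. Scale: above 0.35 generally sequence-specific binding.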

AGGAAAAT and AGGAAAAC are the same in “PBM E-score” value: 0.416 for the first, 0.416 for the second.

Compared with AGAAAAAT, AGGAAAAA is higher in “PBM E-score” value: 0.133 for the first, 0.352 for the second.

Going from GGGAAAAC to CGGAAAAC, the “PBM E-score” value rises from -0.195 to 0.0409.

Compared with AGGAAAAG, ACGAAAAT is lower in “PBM E-score” value: 0.305 for the first, 0.163 for the second.

Going from TGGAAAAA to CCAGGGGA, the “PBM E-score” value falls from 0.0684 to -0.363.

Compared with ATGAGAAC, ATAGTGCA is higher in “PBM E-score” value: 0.00278 for the first, 0.134 for the second.

Compared with GATTGAAC, ACCTCATG is lower in “PBM E-score” value: 0.142 for the first, -0.175 for the second.

Going from AAACGCTA to CACAACAG, the “PBM E-score” value rises from -0.0463 to 0.181.

Compared with AGTCCCCA, CCATGATC is higher in “PBM E-score” value: -0.348 for the first, -0.251 for the second.

Compared with ACATGAAC, ACATGACA is higher in “PBM E-score” value: 0.256 for the first, 0.343 for the second.

Going from GCATGATA to ACATGAAT, the “PBM E-score” value rises from 0.0933 to 0.294.

First: ACATGATC
Second: ACATGACT
The “PBM E-score” value of the first is higher: 0.385 for the first, 0.211 for the second.

Going from ACATGATA to GCATGACA, the “PBM E-score” value falls from 0.35 to 0.116.

Compared with ACATGAAG, CCATGATA is lower in “PBM E-score” value: 0.344 for the first, -0.147 for the second.

First: ACATGATG
Second: CCACACCC
The “PBM E-score” value of the first is higher: 0.241 for the first, -0.133 for the second.

Compared with CAGGAGGG, AGAGTGAT is higher in “PBM E-score” value: -0.159 for the first, 0.105 for the second.

Going from CTCGCCAA to CAGTTGTA, the “PBM E-score” value rises from -0.0783 to 0.00216.

Compared with TAGCCAAA, CACAGACC is higher in “PBM E-score” value: -0.0612 for the first, 0.0761 for the second.

Going from CACGCTTC to AAGTTTAA, the “PBM E-score” value falls from 0.146 to 0.068.

Going from ATAACACA to ATAACACG, the “PBM E-score” value rises from 0.332 to 0.391.

First: ACAACATG
Second: CTAACATA
The “PBM E-score” value of the first is higher: 0.359 for the first, 0.156 for the second.

First: ATAACATC
Second: ACAACATC
The “PBM E-score” value of the first is higher: 0.21 for the first, 0.195 for the second.

Compared with ATAACATA, ATAACATG is higher in “PBM E-score” value: 0.344 for the first, 0.36 for the second.

Compared with ATAACAGG, GTAACATA is higher in “PBM E-score” value: 0.229 for the first, 0.26 for the second.

First: CTAACACA
Second: ACAACATA
The “PBM E-score” value of the first is higher: 0.313 for the first, 0.307 for the second.

First: GCGCTCGA
Second: ATCAACGC
The “PBM E-score” value of the first is lower: -0.00313 for the first, 0.194 for the second.

Compared with CGTCGCAC, ATGGGCAC is higher in “PBM E-score” value: -0.243 for the first, 0.333 for the second.

Going from CGATTAAG to CCCTTCGA, the “PBM E-score” value falls from 0.108 to 0.0666.

Compared with ACCGTACG, CGTGCTAG is higher in “PBM E-score” value: -0.116 for the first, -0.0215 for the second.

First: AAAACATT
Second: AAAACATA
The “PBM E-score” value of the first is lower: 0.187 for the first, 0.314 for the second.

Going from AAAACATG to CCATCAGG, the “PBM E-score” value falls from 0.351 to -0.179.

Going from AGGGTCAA to CCTGCATA, the “PBM E-score” value rises from -0.0327 to 0.126.

Compared with AAAGTGTG, CTTTTTAC is higher in “PBM E-score” value: 0.0664 for the first, 0.21 for the second.

First: AAATACAC
Second: ATATACAC
The “PBM E-score” value of the first is higher: 0.37 for the first, 0.358 for the second.

Going from CAATACAC to AAATACAA, the “PBM E-score” value falls from 0.331 to 0.281.

Going from CTATACAC to AAATACAT, the “PBM E-score” value rises from 0.254 to 0.344.

First: GTATACAC
Second: AAATATAC
The “PBM E-score” value of the first is higher: 0.323 for the first, 0.0863 for the second.

Compared with AAATACCC, GAATACAA is higher in “PBM E-score” value: -0.0215 for the first, 0.214 for the second.

Going from GAATACAC to AAATACAG, the “PBM E-score” value falls from 0.363 to 0.212.

Going from ATCCTTAA to CACGCTGG, the “PBM E-score” value falls from 0.00499 to -0.0203.

First: GGTGCTAA
Second: AGGTTGAG
The “PBM E-score” value of the first is lower: -0.0828 for the first, 0.0336 for the second.

First: TAACTCCA
Second: CAGAAATG
The “PBM E-score” value of the first is lower: -0.179 for the first, 0.00635 for the second.

Going from CACGTTCG to ACAGGCGA, the “PBM E-score” value rises from 0.00382 to 0.0648.

First: ACAGGCAA
Second: ACAGGCAT
The “PBM E-score” value of the first is higher: 0.489 for the first, 0.409 for the second.

Compared with ACAGGCAG, ACAGGCCT is lower in “PBM E-score” value: 0.239 for the first, 0.00325 for the second.

Compared with ACAGGCCA, CCCACTGC is lower in “PBM E-score” value: 0.296 for the first, -0.32 for the second.

Compared with GTACCCAC, TATGGCAA is lower in “PBM E-score” value: 0.0626 for the first, -0.0849 for the second.
